# Bioassay records: PubChem, National Center for Advancing Translational Sciences (NCATS)
# HCMV antiviral: human cytomegalovirus inhibition | HFF cells, HCMV-luciferase reporter, 72 h; stronger effect = lower value | activity change, negative = inhibition, % at 57.5 µM | 4.5% of 410,000 active; in the data active = activity change below about -60%; inconclusive = no clear call, values can overlap the other calls; inactive = above about -39%
#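 Human foreskin fibroblasts infected with luciferase-reporter HCMV at MOI 1 PFU/cell, compounds at two doses. Luciferase measured 72 h post infection; normalized to buffer-only basal and Salinomycin (10uM) controls.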
# LASV entry inh: blocks Lassa virus binding to or entry into cells; 1.2% of 300,000 active; Potency, µM (series often up to 37.9 µM), actives largely listed as inhibitors; Lassa virus pseudotype entry inhibition, cell reporter; calls by dose curve; tested in HEK293 cells; also: nearly all actives have a fitted effect of over 50% in size
# MARV entry inh: blocks Marburg virus binding to or entry into cells; Marburg virus pseudotyped entry inhibition, cell reporter; Potency, µM (top dose mostly 37.8 µM), actives largely listed as inhibitors; 1.8% of 300,000 active; AID 540276; calls by dose curve; tested in HEK293 cells
# FMDV antiviral: foot and mouth disease virus antiviral activity. FMDV antiviral cell-based qHTS. Potency, µM (top dose mostly 57.9 µM), usual class: inhibitors. 1.2% of 410,000 active. AID 1159524; calls by dose curve; tested in HEK293T cells; also: read-out not given here; nearly all actives have a fitted effect of over 45% in size
# Numbers stand for hits; – = inactive; ? = inconclusive; · = no result shown; + = active, no number; ! = not active in a repeat. Hits are enriched below; roughly 6.2% of the tested compounds scored in any of these assays.
SMILES,HCMV antiviral,LASV entry inh,MARV entry inh,FMDV antiviral
COCCN(C(=O)CSc1nnc2cc(C)c3ccccc3n12)c1c(N)n(Cc2ccccc2)c(=O)[nH]c1=O,-94,?,?,–
CCC(O)CC(C(=O)NNc1ccccc1)C(=O)NNc1ccccc1 (centres undefined),–,?,2.5µM,–
O=C(CNC(=O)c1cccs1)NC1=NCCS1,–,?,–,–
C/C(=N/NS(=O)(=O)c1ccc(CC(C)C)cc1)c1ccncc1,-66,·,·,–
CCCCN(CC)CCCNC(=O)Nc1sc2nc3n(c(=O)c2c1C)CCC(C)CC3 (centres undefined),–,·,10µM,–
CCOc1ccc(CN2CCc3nc(N4CCN(c5ccccn5)CC4)ncc3C2)cc1OC,?,?,·,13µM
CCOC(=O)c1ccc(N2CCCCC2)c(NS(=O)(=O)c2ccc(C)cc2)c1,-86,?,7.9µM,–
CC(=O)c1ccc(NC(=O)CCc2c(C)nc3cc(-c4ccc(Cl)cc4)nn3c2C)cc1,–,–,–,?
Cc1cccc(NC(=S)N2CCN(c3ccccn3)CC2)c1,–,·,·,–
CCOc1ccc(NC(=O)CN2C(=O)CSc3ccc(S(=O)(=O)N4CCCC4)cc32)cc1,+,·,·,–
COc1ccc(CC(=O)N2CCN(c3cccc(C)c3C)CC2)cc1,–,·,·,–
Cc1noc(C)c1NC(=O)N(C)C[C@H]1Oc2c(NC(=O)NC(C)C)cccc2C(=O)N([C@H](C)CO)C[C@@H]1C,–,·,·,–
CCN(CC)C(=O)CC(c1ccc(F)cc1)c1ccc(OC)cc1 (centres undefined),-67,–,–,–
COC(=O)/C=C1/SC(=NC(=O)c2ccc(OC)cc2)NC1=O,–,·,·,–
O=C(Nc1ccccc1)c1ccc(-c2ccc([N+](=O)[O-])cc2)o1,-66,–,–,–
Nc1nc(OCc2ccccc2)c2[nH]cnc2n1,-73,?,?,–
CN1CCN(C(=O)CN(c2ccccc2)S(=O)(=O)N(C)C)CC1,?,?,?,–
CC(=O)c1cccc(NC(=S)N2CCN(CCN3C(=O)c4cccc5cccc(c45)C3=O)CC2)c1,-79,–,?,–
O=C(Nc1ccccc1F)Nc1ccccc1F,–,·,·,–
COc1c(C)cc(C(=O)C2CCCN(Cc3ccc(Oc4ncccn4)cc3)C2)cc1C (centres undefined),-83,·,·,?
CC(=O)NC(c1ccccc1)c1nc(-c2cnc3ccccc3c2)cs1 (centres undefined),–,·,·,–
COC(=O)c1nnn(-c2cccc(C)c2)c1C(=O)OC,–,–,–,–
CCOC(=O)c1nn(-c2ccc3c(c2)OCO3)cc1O,-101.4,–,–,–
CCC(C)NC(=O)c1ccc2c(c1)N=C(C)c1cc(C)ccc1S2 (centres undefined),-72,–,?,–
CCc1ccc2c(c1)NC(=O)C2(C)Cc1ccccc1OC (centres undefined),-71,·,·,–
SMILES,HCMV antiviral,LASV entry inh,MARV entry inh,FMDV antiviral
COc1ccccc1Sc1nc(-c2ccccn2)ncc1OC,?,?,?,–
COc1cccc(-c2c(C(=O)N/N=C(\C)c3cccs3)nnn2-c2nonc2N)c1,+,·,·,–
Cc1nc2c(o1)C(=O)c1ccccc1C2=Nc1ccccc1,-100,11µM,?,18µM
CN(Cc1ccc(OCC(O)CN2CCCCC2)cc1)Cc1ccnc2ccccc12 (centres undefined),-66,·,·,?
CC(C)C[C@@H](CN1CCC[C@@H]1CN1C(=S)NC[C@@H]1Cc1ccccc1)N1C[C@H](Cc2ccc(O)cc2)N(CC2CCCCCC2)C1=S,–,·,·,–
Cc1cccc(Cn2c(NCCO)nc3c2c(=O)n(C)c(=O)n3C)c1,-75,–,?,?
O=C(NCC1CCCO1)c1nn2c(c1Cl)NC(c1ccc(F)cc1)CC2C(F)(F)F (centres undefined),–,?,–,–
COc1ccc(CCNC(=O)c2ccc(-c3ccc([N+](=O)[O-])cc3)o2)cc1OC,-69,?,?,18µM
COc1ccc(CNC(=O)/C=C/c2ccco2)cc1OC,-89,–,–,–
COc1ccccc1NC(=O)c1ccc(-n2ccnc2)c([N+](=O)[O-])c1,–,?,–,–
O=C(NCCc1ccccn1)c1cc(-c2ccc(Cl)c(Cl)c2Cl)nc2ccccc12,?,?,?,40µM
Cc1ccnn1CC(=O)N/N=C/c1ccco1,–,–,–,–
O=C(O)c1cc(N2N=C(C(F)(F)F)/C(=C/C=C/c3ccco3)C2=O)ccc1Cl,-90.4,–,?,28.2µM
Cc1ccc2nc(SCc3ccccc3)c(C=O)c(=O)n2c1,–,?,–,–
CCCCC(=O)Nc1ccccc1C(=O)N1CCOCC1,–,–,–,–
COC(=O)c1cccc(NC(=S)NCc2ccc(Cl)cc2)c1,–,–,–,–
Cc1onc(-c2ccc(Cl)cc2)c1-c1ccnn1S(=O)(=O)c1cccc(C(F)(F)F)c1,–,–,10µM,–
CC1CCCC(NC(=O)c2cc(S(=O)(=O)N3CCCCC3)c[nH]2)C1C (centres undefined),–,·,·,·
O=C1/C(=C/c2ccccc2)C[C@@]2(O)[C@H]3Cc4ccc(O)c5c4[C@@]2(CCN3CC2CC2)C1O5 (some centres undefined),·,·,·,10µM
CC(C)c1cccc(-c2csc(C(O)c3ccc(F)cc3)n2)c1 (centres undefined),–,·,·,–
O=C(CSC1=NCCS1)N1CCN(c2ccc(Cl)cc2)CC1,-82,–,–,?
Cc1cc(C)n2c(Nc3ccc4c(c3)OCCO4)c(-c3ccc(C)o3)nc2n1,–,·,·,–
CCNC(=O)N1CCN(CCCC(c2ccc(F)cc2)c2ccc(F)cc2)CC1,-79,?,10µM,?
COc1ccccc1-c1nc2c(c(SCC(=O)Nc3c(C)cc(C)cc3C)n1)Cc1c(CO)cnc(C)c1O2,–,–,·,–
COc1ccc(OC)c2sc(N3CCN(C(=O)c4ccc([N+](=O)[O-])s4)CC3)nc12,–,–,–,–
SMILES,HCMV antiviral,LASV entry inh,MARV entry inh,FMDV antiviral
Cc1ccc(O)c(C(CC(=O)N2CCCC2)c2ccccc2)c1 (centres undefined),·,–,–,–
c1ccc(CN2CCC(Nc3nc(-c4cccnc4)nc4ccccc34)CC2)cc1,-63.5,?,10µM,–
Cc1ccc(C(C(=O)NCc2ccco2)N(C(=O)CNC(=O)c2cccs2)c2ccc(C)cc2)cc1 (centres undefined),–,–,–,–
Cc1ccc(Nc2nc(-c3cccnc3)nc3ccccc23)cc1,-68.8,?,3.98µM,–
Cc1ccc(-n2cc(C(=O)c3ccc(F)cc3)nn2)cc1Cl,–,–,?,–
Cc1cc(S(=O)(=O)Nc2nc(CN3CCOCC3)nc3sc4c(c23)CCC4)cc(C)c1C,–,–,–,–
Cn1c(N)c(C(=O)COC(=O)CCOc2ccc(C(C)(C)C)cc2)c(=O)n(C)c1=O,–,–,–,–
CCCn1c(CN(Cc2ccccc2)Cc2ccccc2)nc2c1c(=O)n(C)c(=O)n2C,·,–,?,25.1µM
